Screening data (PubChem BioAssay)
This is a sample that favours compounds with a hit; in the whole collection about 2.9% have one here.
GLP-1R inv ag: qHTS of GLP-1 Receptor Inverse Agonists (Inhibition Mode). HEK293 GLP-1R CRE-luciferase, luminescence, 24 h; GLP-1R form is constitutively active. Potency, µM (series often up to 38.3 µM), without a hit: top-dose activity change, negative = inhibition, actives largely listed as inhibitors. 410,000 compounds, 1.6% hits. AID 624417, 2012; further: potency means the concentration at half of the fitted maximal effect; on the % scale 0 is the no-effect control and ±100 the full control effect; nearly all actives have a fitted effect of over 55% in size
Target sequence (P43220 whole entry, looked up): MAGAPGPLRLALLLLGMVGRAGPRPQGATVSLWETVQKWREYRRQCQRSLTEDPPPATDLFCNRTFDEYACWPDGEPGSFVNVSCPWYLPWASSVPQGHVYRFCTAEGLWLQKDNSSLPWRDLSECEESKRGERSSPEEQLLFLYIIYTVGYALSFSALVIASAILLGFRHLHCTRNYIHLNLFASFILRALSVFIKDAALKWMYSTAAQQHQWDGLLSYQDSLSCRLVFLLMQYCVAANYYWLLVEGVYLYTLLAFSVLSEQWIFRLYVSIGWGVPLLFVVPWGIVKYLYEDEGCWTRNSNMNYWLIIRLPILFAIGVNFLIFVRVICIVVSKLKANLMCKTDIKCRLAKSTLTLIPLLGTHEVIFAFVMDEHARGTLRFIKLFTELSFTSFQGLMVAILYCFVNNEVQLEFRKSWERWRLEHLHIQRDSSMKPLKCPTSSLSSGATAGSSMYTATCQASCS
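Using stably transfected HEK293 (constitutively active GLP-1R, cAMP-luciferase reporter), compounds were incubated 24 hr and luciferase measured by luminescence.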
HEK293 tox: qHTS of GLP-1 Receptor Inverse Agonists: Cytotox Screen | 410,000 compounds, 0.13% hits | HEK293 cAMP-luciferase reporter cells, luminescence, 24 h | AID 624418, 2012 | Potency, µM (highest dose often 38.3 µM), for inactives: top-dose activity change, negative = inhibition, usual class: inhibitors;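 further: loss of luciferase light is scored as toxicity; potency means the concentration at half of the fitted maximal effect; on the % scale 0 is the no-effect control and ±100 the full control effect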
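A 23 nL compound transfer followed 12 hours of cell culture at 37 deg C; exposure then lasted 24 hr. Luciferase assay detection reagent was dispensed and plates read for luminescence after a 12 min room-temperature wait.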
ClpP mod: qHTS Assay for Activators of ClpP; ATP-dependent Clp protease proteolytic subunit (Bacillus subtilis (strain 168)), P80244; purified B. subtilis ClpP, FRET peptide cleavage, 20 min; Potency, µM (titrated, usually from 57.5 µM), without a hit: at the top dose activity change, negative = active; 340,000 compounds, 1.9% hits; active means well fitted falling curve with a large enough effect; inconclusive means small, poorly fitted or top-dose-only effect; inactive means no such curve, though single readings can be large or run the other way; further: potency means the concentration at half of the fitted maximal effect; the source files actives as falling curves though it sought activators and does not explain the sign; nearly all actives have a fitted effect of over 65% in size
Target sequence (P80244 whole entry, looked up): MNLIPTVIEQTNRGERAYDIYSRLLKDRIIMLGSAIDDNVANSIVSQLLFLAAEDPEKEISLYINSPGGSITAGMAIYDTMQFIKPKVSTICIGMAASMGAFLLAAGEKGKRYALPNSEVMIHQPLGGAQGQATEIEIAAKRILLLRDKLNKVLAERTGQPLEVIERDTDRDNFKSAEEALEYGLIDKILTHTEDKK
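Purified B. subtilis ClpP, 10 microg/mL final in Tris/HCl pH8 with KCl, BSA, glycerol and Tween-20, cleaved an Abz/nitrotyrosine-quenched decapeptide. Fluorescence (ex 320, em 430) was read at 0 and 20 min at room temperature. Delta was normalized to 5.8 microM ADEP and DMSO/no-enzyme controls.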
LDHA inh: qHTS assay for inhibitors of human lactate dehydrogenase | L-lactate dehydrogenase A chain (Homo sapiens), P00338 | purified LDHA, NADH/diaphorase-resazurin fluorescence; hits give low values | activity change, % (values are at about 110 or 230 µM) | 480,000 compounds, 0.15% hits | AID 1347041, 2019; in the data active means activity change below about -30%; inconclusive means mostly about -25% to -30%;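 further: plate controls were DMSO wells for no effect and wells without enzyme for full effect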
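Enzyme activity of human lactate dehydrogenase 5 (2 nM; 0.06 mM NADH, 0.2 mM pyruvate, 5 min, RT) is measured via a resazurin/diaphorase fluorescence readout of residual NADH.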
p53 reactivation: qHTS assay for re-activators of p53 using a Luc reporter | H1299 p53-A138V BP100-luciferase reporter, luminescence, 24 h | Potency, µM (highest dose often 92.2 µM), for inactives: top-dose activity change, positive = activation, hits mostly activators | 320,000 compounds, 0.063% hits | AID 504706, 2011; further: potency means the concentration at half of the fitted maximal effect; % of control where 0% means no effect; nearly all actives have a fitted effect of over 45% in size
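p53-null H1299 cells stably carrying temperature-sensitive p53-A138V and a BP100-luciferase reporter were pinned with compounds (4-point, 1:5 series) and held 24 hrs at 37 deg C. Luminescence was read 10 min after detection reagent.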
GLP-1R agonist: qHTS of GLP-1 Receptor Agonists; HEK293 GLP-1R CRE-luciferase, luminescence, 4-6 h; cells express a hypersensitive GLP-1R form; Potency, µM (titrated, usually from 45.6 µM), without a hit: top-dose activation, most hits filed as activators; 380,000 compounds, 0.007% hits; further: potency means the concentration at half of the fitted maximal effect; % of control where 0% means no effect
The depositor's hits bear a star; ? = inconclusive; nt = no result shown; ! = not active in a repeat. Unless noted, the call rests on the fitted dose curve; in most records, active means well fitted curve in the direction sought with a large enough effect; inconclusive means small, poorly fitted or top-dose-only effect, or another doubt; inactive means no such curve, though single readings can be large; an effect the other way counts as inactive or inconclusive.

SMILES	GLP-1R inv ag	HEK293 tox	ClpP mod	LDHA inh	p53 reactivation	GLP-1R agonist
Cc1ccc(/C=C2\CCCC3=C2NC(=S)NC3c2ccc(C)cc2)cc1 (configuration not stated)	-25.1%	14.5%	15.8µM*	0.0	5.4%	-11.0%
O=C(NC(=S)Nc1ccc(N2CCCCC2)c(Cl)c1)c1cccs1	0.0%	2.82µM*	0.7%	-0.8	nt	-3.5%
CC(C)(C)C(=O)Nc1cccc(NC(=O)C2CCCC2)c1	nt	nt	nt	6.1	nt	nt
CCCCCc1ccc(OCCCC[n+]2ccc(C)cc2)c(CCCCC)c1	?	?	-1.7%	-0.6	-10.6%	1.4%
CCOC(=O)c1cc2occc2n1CC(=O)NC1CCCCC1C (configuration not stated)	0.0%	-14.4%	1.3%	2.2	-14.6%	0.2%
S=C(NCc1ccccc1)Nc1cccc(Cl)c1	?	10µM*	?	3.7	?	-1.2%
CCOC(=O)COc1ccc2c(c1)C(=O)CC1(CCN(C(C)=O)CC1)O2	4.4%	37.1%	28.2µM*	-1.9	2.8%	-4.6%
CC(=O)N(C)C[C@@H]1Oc2ncc(Br)cc2C(=O)N([C@H](C)CO)C[C@@H]1C	-2.8%	3.2%	1.1%	-33.6*	nt	4.1%
CCOC(=O)c1c2c(n(C)c1C)C(=O)C(=O)c1ccc(Br)cc1-2	?	-23.1%	1.6%	19.7	nt	10.1%
CCOC(=O)COc1ccc2c(c1)C(=O)CC(C)(C)O2	-2.1%	24.1%	28.2µM*	-11.9	0.5%	3.4%
Cc1cc(Sc2nnc(/N=C/N(C)C)s2)c2ccccc2n1	3.16µM*	-6.9%	-2.6%	-10.5	-11.7%	-5.3%
N#CC(C#N)=NNc1ccc(S(=O)(=O)N2CCCCC2)cc1	1.26µM*	?	-2.2%	-10.7	5.2%	-51.2%
COc1ccc(C2(OC)Oc3cc(OC)ccc3C(=O)C2(O)OC)cc1 (configuration not stated)	?	141.0%	31.6µM*	-0.6	nt	5.0%
Cc1cc(C)cc(NC(=O)CN2CCN(C(=O)C3CCCO3)CC2)c1 (configuration not stated)	?	-20.0%	-0.4%	2.5	15.4%	-4.3%
CC(C#N)(NC(=O)COC(=O)c1ccccc1NCCO)C1CC1 (configuration not stated)	5.0%	10.8%	25.1µM*	2.8	3.2%	-7.2%
CCOC(=O)C(=CNc1ccc(N2CCCCC2)c(S(=O)(=O)Nc2ccccc2OC)c1)C(=O)OCC	2.0%	0.9%	17.8µM*	-3.0	nt	6.7%
Cc1cccc(C)c1OCC(=O)N1CC2(C)CC1CC(C)(C)C2 (configuration not stated)	?	-11.9%	-1.0%	-0.3	-2.2%	5.6%
CCOC(=O)C(=O)N1CCN(c2nc(-c3ccccc3)c3c(c2C#N)CCCC3)CC1	nt	nt	nt	3.4	nt	nt
CCN(CC)c1ccc2cc(S(=O)(=O)c3ccc(Cl)cc3)c(=O)oc2c1	10µM*	319.6%	-3.9%	-9.5	-2.7%	9.6%
COc1ccccc1Nc1nc2c(S(=O)(=O)c3ccc(C(C)C)cc3)nnn2c2ccsc12	39.5%	-18.0%	-12.5%	3.5	nt	nt
COc1ccc(-c2cc(NC=O)c3ncc(-c4ccc(OC)c(OC)c4)n3c2)c(OC)c1	-52.7%	?	-28.1%	1.9	nt	2.51µM*
COc1ccc(N2CCN(C(c3ccccc3)c3nnnn3C(C)(C)C)CC2)cc1 (configuration not stated)	2.6%	-5.0%	-6.7%	-0.5	nt	9.5%
O=S(=O)(c1ccc(Cl)c(NC(=S)Nc2ccccc2N2CCOCC2)c1)N1CCOCC1	9.9%	18.8%	nt	-7.2	-4.2%	4.2%
Fc1ccc2nc(Nc3nc4cc5c(cc4s3)OCO5)sc2c1	?	?	?	-4.6	?	-1.3%
CCCCC(c1nc2ccccc2[nH]1)N(C(=O)c1ccccc1)c1ccccc1[N+](=O)[O-] (configuration not stated)	-14.9%	-11.1%	-10.3%	-4.3	nt	-4.4%
SMILES	GLP-1R inv ag	HEK293 tox	ClpP mod	LDHA inh	p53 reactivation	GLP-1R agonist
C/C(=N\NC(N)=S)c1ccc2c(c1)OCCO2	?	-100.8%	-0.8%	-5.1	13.6%	16.4%
C=CCOc1ccccc1C1C2=C(CC(C)(C)CC2=O)Nc2c1c(=O)n(C)c(=O)n2C (configuration not stated)	0.0%	39.5%	28.2µM*	-1.3	-9.4%	1.8%
CCOC(=O)c1[nH]c2ccc(OC)cc2c1NC(=O)NC(C)C	-14.3%	-6.3%	17.8µM*	0.9	-1.1%	-0.1%
COC(=O)[C@@]12C[C@@H](CC(=O)NCc3ccccc3)C(=O)N(Cc3cccc4ccccc34)C1=CCC(C)(C)C2	?	?	-1.8%	8.7	nt	nt
CCC(=O)Nc1nnc(-c2ccncc2)s1	72.0%	1.2%	15.8µM*	0.3	-6.5%	-7.7%
COCC(=O)Oc1cc(-c2ccc(C)cc2C)c(OC(=O)COC)c(-c2ccc(C)cc2C)c1	2.51µM*	-17.4%	3.4%	1.1	nt	1.4%
COc1ccc(/C=C(/NC(=O)c2ccco2)C(=O)N2CCCCC2)cc1	-3.1%	7.2%	14.1µM*	-0.6	nt	5.1%
Cc1ccc(Cc2nc3ccccc3nc2SCC(=O)N2CCCCC2)cc1	?	-1.2%	-5.6%	5.9	nt	nt
COc1ccc(NC(=O)c2ccc(CN3CCc4ccccc4C3)cc2)c(OC)c1	?	-3.2%	0.3%	1.2	nt	-6.1%
C=CCn1c(SCC(=O)O)nnc1-c1cccs1	0.0%	-6.2%	?	0.0	-5.3%	-4.6%
CC(C)c1nn2c(=O)cc(COC(=O)c3ccc4c(c3)OCO4)nc2s1	2.4%	2.5%	-2.2%	-1.2	nt	nt
COc1cc(Cn2c(=O)oc3ccc(C)cc32)ccc1OCCC(C)C	?	-0.1%	-1.3%	0.3	nt	18.3%
CCC(C)Sc1cccc(-c2nc3ccc(C)cn3c2NC2CCCCC2)c1 (configuration not stated)	11.2µM*	-21.7%	15.8µM*!	0.6	-0.9%	15.1%
O=C(NNc1ccc(C2CCCCC2)cc1)C(O)(c1ccccc1)c1cccs1 (configuration not stated)	-8.1%	?	-1.4%	1.0	-8.7%	-10.8%
COc1cc(Cl)c(NS(=O)(=O)c2ccc(-c3ccc(=O)[nH]n3)o2)c(OC)c1	9.0%	2.5%	-1.6%	-0.2	4.3%	-1.6%
COC(=O)c1ccccc1NC1CC(=O)N(c2c(C)cccc2C)C1=O (configuration not stated)	0.0%	6.5%	8.91µM*	-6.4	18.3%	-1.8%
CN1CCc2c(sc3c2c(=O)n(-c2ccccc2)c2nnc(SCc4ccc(F)cc4)n32)C1	19.2%	-7.6%	0.2%	-3.5	nt	4.1%
